Among all 1,100 compounds or so, about 350 (32%) were called active. No rule for the calls is given here. These entries were drawn from the full list. Entries with a potency or affinity are not part of this list.

This assay in a line: viability loss in CEM21 cells – cell-based, CellTiter-Glo luminescence, cherry-picked, cytotoxicity control for viral fusion inhibitor project, dose response (AID 652042). Particulars: CellTiter-Glo ATP luminescence, 24 h; series mostly up to 35 µM.
Consider `Cc1cc(C(=O)NC2CCCc3c2cnn3-c2ccc(C(C)(C)C)cc2)nn1C` (stereo not given), for which the activity change, negative = cytotoxicity entry is “inactive”.
The entry for `CC(C)(C)c1ccc(-n2ncc3c2CCCC3NC(=O)CN2CCCC2=O)cc1` (stereo not given) is “inactive”.
The entry for `CCC12CN(S(=O)(=O)c3ccc(C)cc3)CC(CC)(CN(S(=O)(=O)c3ccc(C)cc3)C1)C2=O` is “inactive”; for `O=C(C[C@@H]1C/C=C/CC[C@@H](Cc2ccc(F)cc2)C(=O)O[C@H](c2ccccc2)CNC1=O)NCCO` it is “inactive”.
As to `CC[C@@]12C(=O)N(c3ccc(C)cc3)C(=O)N1[C@H](c1ccc(OC)cc1)[C@@H]1C(=O)N(C(C)(C)C)C(=O)[C@@H]12`, the activity change, negative = cytotoxicity entry was “inactive”.
The entry for `O=C(c1ccc2ncsc2c1)N1CCN(c2nc3ccccc3s2)CC1` is “inactive”; for `Cc1cc(CSc2ccccc2)ccc1NC(=O)c1ccc(CN2CCOCC2)cc1` it is “inactive”.
With `CCCOc1ccc2ccccc2c1/C=N/n1cnnc1` the entry was “inactive”; with `CS(=O)(=O)N1CCN(c2ccccc2NC(=O)C(c2ccccc2)c2ccccc2)CC1`, “inactive”.
With `COC(=O)C[C@H]1C=C[C@H](NC(=O)c2ccccn2)[C@@H](CO)O1` the entry was “inactive”.
In the case of `C[C@@H]1CNC(=O)c2c(C(=O)N3CCN(c4ccccc4)CC3)ncn21`, the activity change, negative = cytotoxicity entry is “inactive”.
The entry for `O=C(N(Cc1ccccc1)c1ccccn1)C12CC3CC(CC(C3)C1)C2` is “inactive”; for `CCNC1CCC(Nc2ccnc3cc(Cl)ccc23)CC1` (stereo not given) it is “inactive”; for `O=C(Nc1cccc(F)c1)c1cc(S(=O)(=O)N2CCC(C(=O)O)CC2)ccc1F` it is “inactive”.
Turning to `CC(C)OCCCn1c(=S)[nH]c2ccc(N3CCOCC3)cc2c1=O`, the activity change, negative = cytotoxicity result is “inactive”.
With `Cc1ccc(C(=O)CN2C(=O)c3ccccc3S2(=O)=O)cc1` the entry was “inactive”; with `O=C(Nc1ccccc1N1CCN(C(=O)c2ccccc2)CC1)c1ccc(Br)o1`, “inactive”.
`CCOC(=O)c1cccc(NS(=O)(=O)c2ccc(NC(C)=O)cc2)c1`: the activity change, negative = cytotoxicity entry is “inactive”.
With `O=C(c1ccc(S(=O)(=O)Nc2ccc(F)cc2)cc1)N1CCN(C(=O)c2ccco2)CC1` the entry was “inactive”; with `COc1cc2c(c(OCC(=O)NC(C)C)c1)C(=O)O[C@@H](C)CCCC(=O)CCCCC2`, “inactive”; with `Nc1c(Cl)cc2c(c1Oc1ccccc1)C(=O)c1ccccc1C2=O`, “inactive”.
With `CN(Cc1cccs1)c1ncnc2sccc12` the entry was “inactive”; with `C[C@H]1CN([C@@H](C)CO)C(=O)c2cccc(NC(=O)c3ccncc3)c2O[C@@H]1CN(C)C(=O)Nc1cccc2ccccc12`, “inactive”; with `C[C@@H]1CN([C@H](C)CO)C(=O)c2cccc(NC(=O)C3CCCCC3)c2O[C@H]1CN(C)Cc1ccccc1`, “inactive”.
With `C[C@@H]1CN([C@H](C)CO)C(=O)c2cccc(NC(=O)c3ccncc3)c2O[C@H]1CN(C)CC1CCCCC1` the entry was “inactive”; with `C[C@@H]1CN([C@H](C)CO)C(=O)c2cccc(NC(=O)c3ccncc3)c2O[C@@H]1CN(C)Cc1ccc(C(=O)O)cc1`, “inactive”; with `CC(C)(C)c1ccc(-c2noc(CCC(N)=O)n2)cc1`, “inactive”.
Regarding `CCOc1ccc(N(CC(=O)NCCSCc2ccc(Cl)cc2)S(C)(=O)=O)cc1`, the activity change, negative = cytotoxicity entry was “inactive”.
The entry for `CCCN(CC(=O)Nc1ccccc1OC)C(=O)c1cccc(S(=O)(=O)NCc2ccccc2)c1` is “inactive”; for `COc1ccc(Cl)cc1NC(=O)CN(C1CCCCC1)S(C)(=O)=O` it is “inactive”; for `Cc1n[nH]c(C)c1S(=O)(=O)N(CC(=O)NC1CCCC1)c1ccc(C(C)C)cc1` it is “inactive”.
With `C#CCn1c(=O)c2c(ncn2C)n(C)c1=O`, the activity change, negative = cytotoxicity result was “inactive”.
With `C=C1CCN([C@H](C(=O)OCc2cccc(C)c2)C(C)C)S(=O)(=O)c2ccccc21` the entry was “inactive”; with `CCN1C(=O)[C@H]2[C@H]3CN=C(SCc4ccc(Cl)cc4)N3[C@@](CC)(C(=O)OC)[C@H]2C1=O`, “inactive”.
The entry for `O=C(Nc1cc(Cl)cc(Cl)c1)C(c1ccccc1)N1CCCCC1` (stereo not given) is “inactive”; for `Cc1onc(-c2ccccc2)c1C(=O)OCCOc1cccc(Cl)c1` it is “inactive”; for `CCn1c(C)cc(C(=O)CN2C(=O)c3ccccc3S2(=O)=O)c1C` it is “inactive”.
As to `O=C(Nc1cc2c3c(c1)CC(=O)N3CCC2)c1ccc(Cl)cc1`, the activity change, negative = cytotoxicity entry was “inactive”.
With `O=C(NCCCc1nc2ccccc2[nH]1)c1ccco1` the entry was “inactive”; with `CN(c1ccccc1)S(=O)(=O)c1ccc(Cl)c(C(=O)Nc2nc3ccccc3[nH]2)c1`, “inactive”.
The entry for `CCNC(=O)C[C@H]1CC[C@@H]2[C@@H](COc3ccc(NC(=O)Nc4cccc(OC)c4)cc3C(=O)N2C)O1` is “inactive”; for `Cc1[nH]c2ccccc2c1/C=N\NC(=O)c1ccccc1Cl` it is “inactive”.
The entry for `COc1cccc(-c2noc(C3CCCN(S(=O)(=O)c4cccc(Cl)c4C)C3)n2)c1` (stereo not given) is “inactive”; for `CCOc1cccc(N(C(=O)Cc2cccs2)C(C(=O)NC2CCCCC2)c2cccn2C)c1` (stereo not given) it is “inactive”.
Consider `Cc1ccc2c(c1)C(=C(C#N)C#N)CCN2`, for which the activity change, negative = cytotoxicity entry was “inactive”.
With `COc1ccc(C(=O)CN2C(=O)c3ccccc3S2(=O)=O)cc1` the entry was “inactive”; with `COc1cc(/C=N/NS(=O)(=O)c2ccc(C)cc2)ccc1OCc1cccc(C(=O)O)c1`, “inactive”; with `CCOc1ccccc1CNc1ncnc2ccc(-c3c(C)noc3C)cc12`, “inactive”.
The entry for `COC(=O)C1(C(=O)OC)C[C@H](c2ccc(OC)cc2)N(Cc2ccccc2OC)[C@@H]1c1ccccc1` is “inactive”; for `CCCCn1c(CN(C)Cc2ccccc2)nc2c1c(=O)n(C)c(=O)n2C` it is “inactive”.
The entry for `CCCNC(=O)C[C@H]1C[C@H]2c3cc(NC(=O)CN(C)C)ccc3O[C@H]2[C@@H](CO)O1` is “inactive”; for `CC[C@@]1(C(=O)OC)N[C@H](CN(C)C(=O)Nc2ccc(C(F)(F)F)cc2)[C@@H]2C(=O)N(Cc3ccccc3)C(=O)[C@@H]21` it is “inactive”.
Turning to `COC(=O)[C@]12CCCCC=C1N(Cc1ccco1)C(=O)[C@H](CC(=O)NCCc1ccccc1OC)C2`, the activity change, negative = cytotoxicity entry is “inactive”.
In the case of `Cn1c(=O)oc2cc(S(=O)(=O)NCc3ccncc3)ccc21`, the activity change, negative = cytotoxicity result was “inactive”.
The entry for `OCCN1CCN(C(=S)c2ccc(-c3ccccc3)cc2)CC1` is “inactive”.
`CC1CCCN(C(=O)c2ccc(S(=O)(=O)N3CCC(c4nc5ccccc5s4)CC3)cc2)C1` (stereo not given): the activity change, negative = cytotoxicity result is “inactive”.
The entry for `Cn1cc(S(=O)(=O)N2CCOCC2)cc1C(=O)Nc1cccc(Cl)c1` is “inactive”; for `Cn1c(C(=O)N2CCN(c3nc4ccccc4s3)CC2)cc2sccc21` it is “inactive”; for `CN(CC(=O)NCCc1ccc(S(N)(=O)=O)cc1)CC(=O)Nc1ccc(Cl)c(C(F)(F)F)c1` it is “inactive”.
The entry for `CCN(C[C@H]1N[C@@](C)(C(=O)OC)[C@H]2C(=O)N(Cc3ccccc3)C(=O)[C@@H]12)C(=O)Nc1ccccc1` is “inactive”.
With `Nc1ncn([C@H]2C[C@H](O)[C@@H](CO)O2)c(=O)n1`, the activity change, negative = cytotoxicity result was “inactive”.
The entry for `CCc1cc2c(NCc3ccco3)ncnc2s1` is “inactive”; for `Nc1nc2c(ncn2[C@@H]2O[C@H](C(=O)NCC(c3ccccc3)c3ccccc3)[C@@H](O)[C@H]2O)c(=O)[nH]1` it is “inactive”.
For `COc1ccccc1-c1c(-c2ccc(O)cc2O)n[nH]c1C(F)(F)F`, the activity change, negative = cytotoxicity entry was “inactive”.
With `C=C1CCN([C@H](C(=O)OCc2ccc(C)cc2)C(C)C)S(=O)(=O)c2ccccc21` the entry was “inactive”.
With `COC(=O)[C@]1(C)N[C@H](CN(C)S(=O)(=O)c2ccc(-c3ccccc3)cc2)[C@@H]2C(=O)N(Cc3ccccc3)C(=O)[C@@H]21` the entry was “inactive”; with `O=C(NCc1ccco1)c1ccc(Cn2c(=O)c3ccccc3n(Cc3ccc(Cl)cc3)c2=O)cc1`, “inactive”.
Consider `COc1ccc(CCN(Cc2cccs2)S(=O)(=O)c2ccc(-n3cnnn3)cc2)cc1OC`, for which the activity change, negative = cytotoxicity result was “inactive”.
The entry for `Nc1c(S(=O)(=O)c2cccs2)c2nc3ccccc3nc2n1CCc1ccccc1` is “inactive”.
With `CCOC(=O)[C@@H]1[C@H]2COc3ccc(Br)cc3[C@@H]2N2C(=O)N(c3cccc(F)c3)C(=O)[C@@]12C` the entry was “inactive”; with `Cn1c(=O)c2c(nc(Oc3ccc4ccccc4c3)n2C)n(C)c1=O`, “inactive”; with `COc1cc(/C=N/O)ccc1OCc1ccc(C(=O)O)cc1`, “inactive”.
With `COc1ccc(/C=C/c2nc(S(=O)(=O)c3ccccc3)c(NCCCN(C)C)o2)cc1OC` the entry was “inactive”; with `O=C(Nc1cc(Cl)cc(Cl)c1)C1CCC(=O)N1Cc1ccccc1Cl` (stereo not given), “inactive”; with `CCCNC(=O)N1[C@H](C#N)[C@H](c2ccc(-c3cccc(OC)c3)cc2)[C@@H]1CO`, “inactive”.
In the case of `CN(C)C(=O)CCC(=O)N1CCCC(C(=O)c2ccc3c4c(cccc24)CC3)C1` (stereo not given), the activity change, negative = cytotoxicity entry was “inactive”.
With `O=C(C[C@H]1C[C@H]2c3cc(NC(=O)NC4CCCC4)ccc3O[C@H]2[C@@H](CO)O1)NC1CCCCC1` the entry was “inactive”; with `COC(=O)[C@@]12CCCN1[C@H](c1ccc(-c3ccc(F)cc3)c(OC)c1)[C@H]1C(=O)N(C)C(=O)[C@H]12`, “inactive”; with `O=C(c1ccccc1)N1CCN(c2ncnc3sc4c(c23)CCC4)CC1`, “inactive”.
As to `CCN(Cc1nc2cc(Cl)ccc2c(=O)[nH]1)C(=O)c1cc(C2CC2)nn1-c1ccccc1`, the activity change, negative = cytotoxicity result was “inactive”.
The entry for `Cc1cc(C)c(CN2CCN(C(=O)Cn3cnc4c(NCc5ccccc5)ncnc43)CC2)c(C)c1` is “inactive”; for `O=C(Cn1ncc2c(=O)oc3ccccc3c21)N1CCC(N2CCCCC2)CC1` it is “inactive”.
With `CCOC(=O)C1CCN(C(=O)c2ccc3c(c2)C(=O)N(c2ccccc2C)C3=O)CC1` the entry was “inactive”.
With `COc1ccccc1CN1C(=O)CN(C2CCCCCC2)C(=O)C1c1ccc(F)cc1` (stereo not given) the entry was “inactive”; with `COc1ccccc1[C@@H]1C(c2ccc(F)cc2)=NN(c2ccccc2)[C@H]1C(=O)N1CCOC1=O`, “inactive”.
In the case of `CCN(C1CCCCC1)S(=O)(=O)c1ccc(S(=O)(=O)NCc2ccncc2)cc1`, the activity change, negative = cytotoxicity result was “inactive”.
The entry for `CC[C@@]12C(=O)N(c3ccccc3)C(=O)N1[C@H](c1ccc(OC)cc1)[C@@H]1C(=O)N(C(C)(C)C)C(=O)[C@@H]12` is “inactive”; for `Cc1nc2sccn2c1-c1csc(NCc2ccccc2)n1` it is “inactive”; for `O=C(CN(Cc1ccccc1F)S(=O)(=O)c1ccc(Cl)cc1)NCCC1=CCCCC1` it is “inactive”.
With `O=C(CN(Cc1ccccc1)S(=O)(=O)c1ccc(F)cc1)NCCC1=CCCCC1` the entry was “inactive”.

(Values after PubChem BioAssay AID652042 (Broad Institute, 2013).)
